Assays:
Test in all cases: PBM binding z-score (relative to random genomic background probes); higher = stronger binding; sequences stand for … in GC…GCGATTGACAGCGTAGAATGAAGG
[1] = test system: RARb homodimer (NR concentration 270 nM)
Method in brief: (§1)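 Ligand-free nuclear receptor dimers were bound for 1 h to custom Agilent 4×180K protein-binding microarrays. Detection used antibodies against each partner (one per run). Binding z-scores rest on regression-normalized fluorescence, with random background probes as the reference.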

[2] = test system: RARg:RXRa (NR concentration 270 nM, RXRa partner concentration 90 nM)
Method in brief: as §1

[3] = test system: RARg homodimer (NR concentration 270 nM)
Method in brief: as §1

[4] = test system: RXRa DBDmut IVT, anti-RXR (DBD mutation: RXRa K156A/R161A, NR concentration 90 nM)
Method in brief: as §1

[5] = test system: RXRa homodimer (NR concentration 180 nM)
Method in brief: as §1

[6] = test system: THRa:RXRa (NR concentration 90 nM, RXRa partner concentration 90 nM)
Method in brief: as §1

[7] = test system: THRa homodimer (NR concentration 90 nM)
Method in brief: as §1

[8] = test system: VDR homodimer (NR concentration 270 nM)
Method in brief: as §1

Sequence | PBM binding z-score [1] | PBM binding z-score [2] | PBM binding z-score [3] | PBM binding z-score [4] | PBM binding z-score [5] | PBM binding z-score [6] | PBM binding z-score [7] | PBM binding z-score [8]
TCATATAGGTAAAAGGTGAAAATCGGTGTGGTAA | 1.58 | 2.04 | 0.775 | 1.69 | 3.08 | 1.56 | 0.242 | 0.627
CAAACTAGGTCACGACAGGTCAAAGTCGAATGAC | 4.83 | 6.43 | 6.78 | 2.05 | 6.08 | 5.05 | 2.47 | 2.23
TATACCGGGTCAAAGGCCAGAGTACGAATGTCGA | 3.15 | 4.74 | 4.08 | 1.38 | 5.91 | 3.36 | 0.712 | 1.98
CCTCGGTGGACAACAGGAGGTCAGAGCTGCCAGA | 2.99 | 2.06 | 1.73 | -0.87 | 1.64 | 1.97 | 0.341 | 0.396
CGTAAAAGTTCAACTAAGGTAACGTAAAGCACGC | 3.88 | 5.28 | 6.11 | 4.41 | 4.42 | 5.35 | 1.75 | 3.84
GCTGCTAGGTCTACTGATGGTCAGCTAAAGCTCG | -0.175 | -0.238 | -0.555 | 0.147 | -0.738 | -0.635 | -0.572 | -0.893
CCGACTGCGGCAAAGGTTACCATACTCAGTACGA | 2.07 | 1.43 | 1.07 | 0.531 | 2.46 | 1.33 | 0.0326 | 0.183
TGAATGAGGTTATAAGATGAGGGAACGTTGCAAA | 0.278 | 1.31 | 1.12 | 0.817 | 1.76 | 1.77 | 0.282 | 0.388
ATACCAAGGTGATCGTGAGGTCGTTGAAACTAAC | 2.04 | 2.53 | 1.34 | 0.72 | 1.98 | 3.84 | 3.02 | 3.25
AGAATGAGGTTATACGTAGATCACGGAAGAAAGT | 0.646 | 1.96 | 1.21 | 2 | 2.38 | 2.11 | 0.348 | 0.934
ATCTCTAGGTGAGACTCAGTTCAGTGAAGAACGC | 0.564 | 0.527 | 0.376 | 0.062 | 0.00106 | 0.954 | 0.42 | 0.761
CCTACTGGGCCATTCAGGGGTCATTGATCATATG | 3.95 | 4.69 | 3 | 0.56 | 5.5 | 3.31 | 0.962 | 4.05
CCTAGCAGGCCAATCTGGGTGACTCAAGGCTTGA | -0.195 | -0.294 | -0.326 | -0.391 | -0.592 | 2.16 | -0.548 | -0.648
ACTAGCTGGCCAAGGGTCACTCAAGATTAGTCCG | 3.54 | 3.78 | 3.54 | 0.138 | 3.9 | 2.48 | 0.0817 | 0.917
CGACCTAGGTCATCCAGGACAGTGAATACATTGA | 3.41 | 4.75 | 4.97 | 2.6 | 3.37 | 4 | 2.18 | 2.5
ATCTCTAGGTAACCCAGTTCAGTGAATGCCGAAC | 0.825 | 0.714 | 0.439 | 0.564 | 0.828 | 1.45 | 0.872 | 1.39
CTACCAAGCTGAACAAGGTCGTTGATTACTATTC | 1.13 | 0.311 | 0.109 | 1.3 | 0.787 | 1.86 | 1.46 | 2.1

Sequence | PBM binding z-score [1] | PBM binding z-score [2] | PBM binding z-score [3] | PBM binding z-score [4] | PBM binding z-score [5] | PBM binding z-score [6] | PBM binding z-score [7] | PBM binding z-score [8]
ATCTCTAGGTAACAAGTCCAGTGAAAGAGAGGAC | 0.709 | 0.499 | 0.722 | 0.0341 | 0.552 | 0.997 | 0.64 | 0.635
CCAGACAGGTGTAAGGTAACTCAGTCTGGTACGC | -0.201 | -0.0982 | -0.292 | 0.0922 | -0.0847 | 1.59 | 1.21 | 0.39
TCTGCTAGGTCAAGGATGGTCAGCTAATCTGCTA | 3.49 | 3.97 | 4.85 | 0.94 | 2.6 | 2.88 | 0.621 | -0.0676
CAAACTAGGTCACCGGAAGGTCAAACTCCGCATG | 5.43 | 8.28 | 7.24 | 2.46 | 6.33 | 4.6 | 3.44 | 4.04
ATCGAAAGGTCGCGAGGTGAGTATACAGAAAGGC | 3.4 | 5.11 | 4.94 | 0.903 | 5.7 | 3.45 | 0.86 | 0.971
GTACCAAGGTGAATAGGTCCTTGATGAGTAGGCG | 0.586 | 0.974 | 0.683 | -0.522 | 0.785 | 1.23 | 0.287 | -0.46
TCAAGTAGGTTACCAATGGGGCATTCAGCTTTCT | 1.04 | 1.42 | 0.77 | 1.45 | 0.978 | 0.342 | -0.498 | -0.25
ATCACTAGGTAACCAAGTTCAGTGAATGCCGAAC | 1.26 | 0.732 | 0.632 | 0.466 | 0.53 | 1.32 | 0.313 | 2.41
CCTTACGGGTCACTGACAGGTTATAGTATTTGGA | 3.11 | 5.61 | 4.34 | 1.85 | 5.18 | 3.04 | 0.562 | 1.17
GGAACGAGGGCACTCGAGTTGATAGCATGGCGAT | 0.585 | 0.902 | 1.45 | 2.21 | 0.67 | 2.41 | -0.47 | 1.75
ACAGACAGGTGAGTGGAGGTAACTCAGCTGGACG | 0.51 | 0.417 | 0.421 | -0.468 | 0.451 | 2.29 | -0.0738 | -0.0506
ATACCAACGTGATCGTGAGGTCGTTGATACTAAC | 0.904 | 0.317 | 0.269 | 0.532 | 0.915 | 2.36 | 1.73 | 2.32
TCTTGTAGAGCAACAGGAGGTTAAGAAAGATCGA | 0.136 | 0.269 | 0.0354 | 0.0247 | 0.479 | 0.705 | -0.732 | -0.241
CATACTGGGCCAAGGTCATTGATCAGTCAAAGCA | 3.56 | 3.85 | 3.29 | 1.62 | 3.31 | 3.49 | 2.63 | 3.71
CCTCCTGGGCCATCAGGTCATTGATATCAACGTT | 2.47 | 1.98 | 1.71 | -0.401 | 1.15 | 3.04 | 3.09 | 1.18
TCATATATGTAAAAGGTGAAAGTCGGTGTGGTAA | 1.67 | 1.18 | 0.788 | 1.48 | 1.79 | 1.36 | 0.104 | 0.0436
CCGAGTAGGTTATGTGGCATTCAGGCAACGGTGA | 0.908 | 0.273 | 0.223 | 0.434 | 0.208 | 0.162 | 0.415 | 0.153

Reference: the supplement of paper PMC6555819
